About 83,000 compounds went through this panel and 20% of them were active in at least one assay; those are over-represented in the sample as a whole.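 A percent growth of 40 corresponds to 60% growth inhibition; 0 means no net growth; -100 means all cells died. Active threshold: below 10.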 A number with no mark means an inactive call. Activity calls are given as the source filed them.

Among the test systems are T-47D breast; BT-549 breast; MDA-MB-435 melanoma; SW-620 colon; MCF7 breast; HCT-116 colon; HCC-2998 colon; KM12 colon.
Common to all, as to test: NCI-60 one-dose screen, 48 h (100 = growth as untreated, 0 = no growth, -100 = all killed)
Settings in all cases: 10 µM

Consider `C=C(C)[C@@H]1CC[C@]2(COCCC#N)CC[C@]3(C)[C@H](CC[C@@H]4[C@@]5(C)Cc6c([nH]c7ccccc67)C(C)(C)[C@@H]5CC[C@]43C)[C@@H]12`, for which the growth was 81.8% in the test with T-47D breast; 95.3% with BT-549 breast; 95.8% in the test with MDA-MB-435 melanoma; 92.6% with SW-620 colon; 81.1% with MCF7 breast; 82% in the test on HCT-116 colon. In addition, the results for the growth in the test on HCC-2998 colon and in the test with KM12 colon were 104% and 95.8%, respectively.
As for `CCN(CC)CCN1c2nc3ccccc3cc2Sc2cc3ccccc3nc21`, the growth is 73.5% in the test with T-47D breast; -92.4% (active) with BT-549 breast; -25% (active) in the test on MDA-MB-435 melanoma; -29.7% (active) in the test on SW-620 colon; -100% (active) with MCF7 breast; -45.4% (active) in the test with HCT-116 colon. In the test on HCC-2998 colon, the growth is -99% (active).
On to `O=C(Nc1ccc2c(O)cc(S(=O)(=O)O)cc2c1)c1ccc([N+](=O)[O-])cc1`, for which the growth in the test with T-47D breast is 86%; in the test with BT-549 breast it was 94.3%; in the test on MDA-MB-435 melanoma it was 106%; in the test on SW-620 colon, 100%; with MCF7 breast, 96.3%; in the test with HCT-116 colon, 94.1%. The results for the growth with HCC-2998 colon and with KM12 colon were 108% and 97.2%, respectively.
On to `O=C(O)c1ccc(-n2cc(CNc3ccc(Cl)cc3)c(-c3ccccc3)n2)cc1`, for which the growth in the test on T-47D breast is 89.4%; with BT-549 breast, 90.2%; with MDA-MB-435 melanoma, 91.9%; in the test on SW-620 colon it was 92.6%; in the test with MCF7 breast it was 87.4%; in the test on HCT-116 colon, 85.9%. In addition, the growth with HCC-2998 colon was 113%; in the test on KM12 colon, 87.8%.
On to `O=C(CSc1nnc(-c2cccnc2SCc2ccccc2)o1)Nc1nc(Cl)cc(Cl)n1`, for which the growth with T-47D breast was 98.5%; in the test on BT-549 breast, 102%; with MDA-MB-435 melanoma, 105%; in the test on SW-620 colon it was 103%; in the test on MCF7 breast it was 92%; with HCT-116 colon, 97.3%. In the test with HCC-2998 colon, the growth is 103%.
`CN(C)c1ccc(/C=N/NC(=O)c2ccccc2Nc2cccc(C(F)(F)F)c2)cc1`: the growth is 75.6% in the test with T-47D breast; 79.1% in the test with BT-549 breast; 92.3% in the test with MDA-MB-435 melanoma; 93.6% with SW-620 colon; 92.5% in the test on MCF7 breast; 75.1% with HCT-116 colon. The growth in the test with HCC-2998 colon was 116%.
As to `NC(N)=N/N=C(\N=Nc1ccccc1)c1ccc(Cl)cc1`, the growth in the test on T-47D breast was 20.4%; in the test with BT-549 breast, 67.2%; in the test with MDA-MB-435 melanoma it was 5.69% (active); in the test with SW-620 colon, 12.7%; in the test with MCF7 breast, 23.8%; in the test with HCT-116 colon it was 15%. The growth was 11% in the test on HCC-2998 colon and 20.8% in the test on KM12 colon.
For the compound `Cc1ccc(C)c(COc2cc(NC(=O)c3ccc4c(c3)OCO4)ccc2N(C)S(C)(=O)=O)c1`, the growth is 8.82% (active) in the test on T-47D breast; 27.5% with BT-549 breast; -15% (active) in the test with MDA-MB-435 melanoma; 28.7% in the test with SW-620 colon; 11.1% in the test with MCF7 breast; -34.1% (active) in the test on HCT-116 colon. For the same compound, the results for the growth in the test on HCC-2998 colon and in the test on KM12 colon were -41.5% (active) and -10.9% (active), respectively.
Consider `COc1cc2cc(Oc3ccc(NC(=O)c4ccc(Cl)c(C(F)(F)F)c4)cc3)c(C)nc2cc1OC`, for which the growth in the test with T-47D breast was 82.8%; in the test on BT-549 breast it was 20.8%; in the test on MDA-MB-435 melanoma it was 25.7%; in the test on SW-620 colon, 34.2%; in the test with MCF7 breast, 24.8%; in the test on HCT-116 colon, 8.43% (active). In addition, the figures for the growth with HCC-2998 colon and in the test with KM12 colon were 41.3% and 19.7%, respectively.
As to `CC(=O)Nc1ccc(CC[C@H]2CCC/C=C/[C@@H]3C[C@H](O)C[C@H]3[C@H](O)/C=C/C(=O)O2)cc1`, the growth in the test with T-47D breast was 7.42% (active); in the test with BT-549 breast it was 27.5%; in the test on MDA-MB-435 melanoma, 14.7%; in the test on SW-620 colon, 0.331% (active); in the test on MCF7 breast, -14.8% (active); in the test on HCT-116 colon it was -67.9% (active). The growth in the test with HCC-2998 colon was 2.85% (active).
As to `C=C(NC(=O)C(=C)NC(=O)c1csc(C2=NC3c4csc(n4)C4NC(=O)c5csc(n5)C(C(C)(O)C(C)O)NC(=O)C5CSC(=N5)C(=CC)NC(=O)C(C(C)O)NC(=O)c5csc(n5)C3(CC2)NC(=O)C(C)NC(=O)C(=C)NC(=O)C(C)NC(=O)C(C(C)CC)NC2C=Cc3c(C(C)O)cc(nc3C2O)C(=O)OC4C)n1)C(N)=O` (centres undefined), the growth is 40.4% with T-47D breast; 0.0683% (active) with BT-549 breast; 4.84% (active) with MDA-MB-435 melanoma; 1.83% (active) in the test with SW-620 colon; 16.7% in the test on MCF7 breast; -70.9% (active) in the test with HCT-116 colon. In addition, the results for the growth in the test on HCC-2998 colon and in the test with KM12 colon were 79.3% and 28.3%, respectively.
As for `O=C1/C=C/[C@@H](O)[C@@H]2C[C@@H](O)C[C@H]2/C=C/CCC[C@H](CCc2ccc(C(F)(F)F)cc2)O1`, the growth in the test with T-47D breast is -32.2% (active); with BT-549 breast, 4.5% (active); in the test on MDA-MB-435 melanoma it was 7.3% (active); in the test on SW-620 colon, -1.3% (active); with MCF7 breast it was -17.5% (active); in the test on HCT-116 colon, -45.8% (active). Further, the results for the growth with HCC-2998 colon and in the test with KM12 colon were -11.5% (active) and -6.74% (active), respectively.
For the compound `COc1ccc(Cl)cc1Nc1nc(C(F)(F)F)ccc1C(=O)N/N=C/c1ccc(Cl)cc1`, the growth is 37.6% in the test with T-47D breast; 36.9% in the test on BT-549 breast; 59.2% in the test on MDA-MB-435 melanoma; 30.9% in the test on SW-620 colon; 23.6% in the test with MCF7 breast; 21.4% with HCT-116 colon. Moreover, the growth with HCC-2998 colon is 59.4%.
As to `O=C(COc1cccc(/C=C2\CSc3ccc(Cl)cc3C2=O)c1)c1ccc(Cl)cc1`, the growth in the test on T-47D breast was 45.2%; with BT-549 breast, 20.2%; in the test on MDA-MB-435 melanoma, 87.7%; in the test with SW-620 colon, -71.6% (active); in the test with MCF7 breast, -35.1% (active); in the test with HCT-116 colon, 42%. For the same compound, in the test with HCC-2998 colon, the growth was 32.9%.
Consider `c1cnc2[nH]cc(-c3nc(-c4ccsc4)cs3)c2c1`, for which the growth was 66.1% in the test with T-47D breast; 96.1% in the test on BT-549 breast; 98.3% in the test on MDA-MB-435 melanoma; 111% in the test on SW-620 colon; 57.7% with MCF7 breast; 89.9% with HCT-116 colon. The growth with HCC-2998 colon was 115%; in the test on KM12 colon it was 88.9%.

The values are drawn from PubChem BioAssay (NCI).
